Source: PubChem
Most compounds without a hit are left out; they make up all but 10% or so of the library.
CtBP-E1A blk – qHTS Assay for Inhibitors of the CtBP/E1A Interaction; activity change, % (concentration not given with the values); CtBP / adenovirus E1A interaction (AlphaScreen); hit rate 0.49% among 340,000; AlphaScreen GST-E1A/His-CtBP binding, 1536-well; active compounds read low; AID 651724, 2012; in the data active = activity change below about -65%; inconclusive = mostly about -30% to -63%; also: % is scaled to controls: 0 for no effect and ±100 for the full control effect
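Protein mix (5X: 125 nM each GST-E1A, His-CtBP) was incubated with pinned compound 2 h at 37 deg C in dark, in 50 mM Tris pH 8.0 buffer with 300 mM NaCl. Glutathione donor and nickel acceptor beads followed; AlphaScreen signal read after 1 h.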
HP1b chromo inh – HTS for Inhibitors of HP1-beta Chromodomain Interactions with Methylated Histone Tails | hit rate 0.56% among 390,000 | Chromobox protein homolog 1 (Homo sapiens), P83916 | AlphaScreen HP1-beta / biotin-H3K9me3 peptide binding | Potency, µM (highest dose often 114 µM), for the others: top-dose activity change, negative = inhibition, usual class: inhibitors | AID 540317, 2011; also: potency is read from the fitted curve at half-maximal effect; nearly all actives have a fitted effect of over 70% in size
Target sequence (P83916 whole entry, looked up): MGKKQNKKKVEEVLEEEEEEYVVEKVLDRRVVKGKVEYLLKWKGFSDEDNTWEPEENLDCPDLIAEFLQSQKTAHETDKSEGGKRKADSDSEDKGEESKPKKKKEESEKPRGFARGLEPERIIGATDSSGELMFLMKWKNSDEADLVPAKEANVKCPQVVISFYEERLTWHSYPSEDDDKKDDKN
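Compound inhibition of the preformed complex between 50 nM HP1-beta and 50 nM biotinylated H3K9me3 peptide was read by AlphaScreen. Buffer was PBS pH 7.4 with 0.01% Tween-20. Incubations ran 30 min at room temperature, with 10 ug/mL donor/acceptor beads.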
BAZ2B inh – qHTS Assay for Inhibitors of BAZ2B | AlphaScreen BAZ2B-H3K14Ac peptide displacement | Potency, µM (series often up to 114 µM), without a hit: top-dose activity change, negative = inhibition, usual class: inhibitors | hit rate 4.4% among 360,000 | AID 504333, 2011; also: potency is read from the fitted curve at half-maximal effect; % is scaled to controls: 0 for no effect and ±100 for the full control effect; nearly all actives have a fitted effect of over 60% in size
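AlphaScreen displacement: compounds (up to 110uM) incubated 30 min at room temperature with a preformed 50 nM BAZ2B/50 nM biotinylated H3K14Ac peptide complex in PBS pH 7.4 with Tween-20. Donor and acceptor beads at 10 ug/mL final added, 20 min light-protected before reading.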
Six1-Eya2 inh – qHTS Assay for Inhibitors of the Six1/Eya2 Interaction. AID 651725, 2012. hit rate 0.56% among 360,000. Homeobox protein SIX1 (Homo sapiens) + Protein phosphatase EYA2 (Homo sapiens), …. AlphaScreen GST-Six1/His-Eya2 binding, biochemical; active compounds read low. activity change, % (test concentration not listed); in the data active = activity change below about -65%; inconclusive = mostly about -30% to -63%; also: % is scaled to controls: 0 for no effect and ±100 for the full control effect
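Six1/Eya2 binding was read as AlphaScreen signal after compounds were pinned into GST-Six1 plus His-tagged Eya2 (5X stock 250/500 nM) in pH 8.0 Tris/NaCl/TCEP buffer, beads added, then incubated 1 h, 37 C, dark.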
JMJD2A Tudor – qHTS Assay for Inhibitors of JMJD2A-Tudor Domain; Lysine-specific demethylase 4A (Homo sapiens), O75164; AlphaScreen JMJD2A-Tudor / H3K4me3 peptide binding; Potency, µM (doses to about 114 µM), without a hit: top-dose activity change, negative = inhibition, most hits filed as inhibitors; hit rate 4.4% among 390,000; also: potency is read from the fitted curve at half-maximal effect; % is scaled to controls: 0 for no effect and ±100 for the full control effect; nearly all actives have a fitted effect of over 50% in size
G9a inh – qHTS Assay for Inhibitors of Histone Lysine Methyltransferase G9a | Histone-lysine N-methyltransferase EHMT2 (Homo sapiens), Q96KQ7 | Potency, µM (doses to about 102 µM), without a hit: at the top dose activity, negative = inhibition, usual class: inhibitors | G9a H3K9 monomethylation, AlphaScreen, 2 h | AID 504332, 2011 | hit rate 8.8% among 350,000; also: potency is read from the fitted curve at half-maximal effect; % is scaled to controls: 0 for no effect and ±100 for the full control effect; nearly all actives have a fitted effect of over 75% in size
Target sequence (Q96KQ7 913-1193 limits assumed): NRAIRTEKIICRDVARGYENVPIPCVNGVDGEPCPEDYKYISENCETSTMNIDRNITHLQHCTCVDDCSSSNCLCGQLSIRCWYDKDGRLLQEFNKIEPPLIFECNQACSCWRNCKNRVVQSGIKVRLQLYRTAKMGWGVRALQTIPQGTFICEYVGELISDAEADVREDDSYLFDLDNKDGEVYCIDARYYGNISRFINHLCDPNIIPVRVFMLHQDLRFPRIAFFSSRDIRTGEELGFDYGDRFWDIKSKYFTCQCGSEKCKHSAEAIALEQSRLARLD
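AlphaScreen detection with an anti-monomethyl H3K9 antibody quantified product after a 2 h room-temperature reaction containing 500 nM biotinylated H3K9 peptide, 20 µM SAM and 20 nM enzyme, which had been preincubated 15 min with compound.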
Starred values were filed as active, the others as inactive; ? = inconclusive; . = no result given; ! = a repeat was not active; [ ] = another dose, or the depositor's remark. Unless noted, calls follow the shape of the dose curve; as a rule, active = well fitted inhibition curve with a large enough effect; inconclusive = small, poorly fitted or top-dose-only effect; inactive = no such curve, though single readings can be large or run the other way.

SMILES	CtBP-E1A blk	HP1b chromo inh	BAZ2B inh	Six1-Eya2 inh	JMJD2A Tudor	G9a inh
CC(=O)NC1N=C(C)N(c2ccccc2)C1=O (stereo not drawn)	3	?	-15%	12	45µM*	3.2µM*
O=C(O)c1cc(O)c(O)c(O)c1	.	.	.	.	.	2µM*
O=P(/C(=N/O)N1CCOCC1)(N1CCOCC1)N1CCOCC1	6	27%	-6%	-6	-3%	14µM*
COc1ccc(NC(=O)CSc2nc(-c3ccco3)cc(C(F)(F)F)n2)cc1OC	.	47%	-2%	.	-3%	-4%[59 µM]
Cc1ccc(N2C(=O)NC(=O)/C(=C/c3cnc(-c4ccccc4)nc3)C2=O)cc1C	-3	-16%	-2%	-7	79µM*	10µM*
CCC(CO)NC(=O)[C@@H]1C=C2c3cccc4[nH]cc(c34)C[C@H]2N(C)C1 (stereo partly drawn)	.	.	.	.	.	33%[12.7 µM]
CCCCCCC1CC(C)(C(=O)CNc2nncs2)OC1=O (stereo not drawn)	-10	9%	-32%	11	-13%	14µM*
COc1cc(/C=C/[N+](=O)[O-])ccc1O	1	?	45µM*	9	?	6.3µM*
C/C=C(/C)C(=O)O[C@H]1C(C)=C2C([C@@H]1OC(=O)CCCCCCC)[C@@](C)(OC(C)=O)C[C@@H](OC(=O)CCC)[C@@]1(O)[C@H]2OC(=O)[C@@]1(C)O (stereo partly drawn)	.	.	.	.	.	43%[12.7 µM]
Fc1ccc(CCNCc2cccc(Cl)c2)cc1	10	18%	-2%	18	-3%	3%[0.501 µM]
CCCOP(=O)(c1ccc(N(C)C)cc1)C(O)c1ccc(Cl)cc1Cl (stereo not drawn)	-8	-16%	-27%	-3	?	-8%
CC(=O)OCC[N+](C)(C)C	2	34%	5%	?	1%	16%[59 µM]
COc1ccc(Br)cc1CNCCc1ccc2c(c1)OCO2	-1	?	.	-17	25µM*	.
O=C(c1c[nH]cc1-c1ccccc1)c1cccc2ccccc12	-29	?	25µM*	?	-12%	25µM*
CCC1(c2ccccc2)C(=O)NC(=O)N(C(=O)c2ccccc2)C1=O (stereo not drawn)	.	.	.	.	.	-1%[12.7 µM]
O=C1NCCOC(=O)[C@H](Cc2ccc(F)cc2)CC/C=C/C[C@@H]1CC(=O)N(CCO)Cc1ccccc1	2	44%	.	8	-11%	.
O=[N+]([O-])c1ccc(-c2ccc(C=Nc3cccc4ccccc34)o2)cc1	3	?	40µM*	?	16µM*	6.3µM*
COc1ccccc1N1CCN(C(=O)c2cc3c(-c4ccccc4F)nn(C)c3s2)CC1	.	14%	.	.	-34%	?
C[C@@H]1O[C@H](C[N+](C)(C)C)C[C@H]1O	.	.	.	.	.	16µM*!
Clc1cccc(Cl)c1CN1CCN(c2ccccc2)CC1	0	?	35µM*	-11	3.2µM*	25µM*
Fc1ccccc1CN1CCN(c2ccc(Cl)cc2)CC1	-1	28%	-1%	-7	-7%	19%[2.33 µM]
Cc1ccc(NC(=O)c2cc(-c3ccccc3)n(CCCN3CCOCC3)c2C)cc1	-5	?	?	7	-33%	?
O=C1NC(=O)N(c2ccccc2F)C(=O)/C1=C/c1ccc(Sc2nc3ccccc3[nH]2)o1	3	?	32µM*	?	22µM*	6.3µM*
COc1ccc(CCNCc2cccc(C(F)(F)F)c2)cc1OC	.	-7%	50µM*	1	45µM*	11µM*
COc1ccc(Br)cc1C1SCC(=O)Nc2c1c(C)nn2-c1ccccc1C (stereo not drawn)	.	39%	-3%	.	10%	-10%[59 µM]
Cc1ccc(NC(=O)CN2C(=O)CN=C(c3ccccc3)c3ccccc32)c(C)c1	.	26%	.	.	1%	-6%[59 µM]
